PubChem BioAssay AID624137 (Broad Institute, 2012)
The whole screen tested about 31,000 compounds, of which about 360 (1.2%) were called active. The sample holds actives, similar compounds and a random draw of the others, so the mix is not that of the screen. No rule for the calls is given here.

molecular target: DNA-binding protein inhibitor ID-4 (Homo sapiens) (UniProt P47928); test: PubChem AID 624137; conditions: small molecule microarray, Flag-ID4 binding, fluorescence F/B;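 also: a binder raises fluorescence above local background on the spot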
Sequence (P47928 whole entry, looked up): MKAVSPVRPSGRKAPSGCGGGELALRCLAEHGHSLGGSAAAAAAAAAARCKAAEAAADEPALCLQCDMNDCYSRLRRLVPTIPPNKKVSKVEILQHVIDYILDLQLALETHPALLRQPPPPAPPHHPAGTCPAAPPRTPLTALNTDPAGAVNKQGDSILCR

Row | SMILES | outcome
1 | C[C@H](CO)N1C[C@H](C)[C@@H](CN(C)C)Oc2ncc(-c3cccc(F)c3)cc2C1=O | inactive
2 | CCCN(C)C[C@@H]1OCc2cnnn2CCCC(=O)N([C@H](C)CO)C[C@@H]1C | inactive
3 | COc1ccccc1-c1cnc2c(c1)C(=O)N([C@@H](C)CO)C[C@H](C)[C@H](CN(C)CC1CCOCC1)O2 | inactive
4 | CC(C)CC#Cc1cnc2c(c1)C(=O)N([C@H](C)CO)C[C@H](C)[C@@H](CN(C)Cc1ccccc1)O2 | inactive
5 | C[C@@H]1CN([C@@H](C)CO)S(=O)(=O)c2ccc(C3=CCCC3)cc2O[C@@H]1CN(C)Cc1ccncc1 | inactive
6 | CCC(=O)N[C@H]1CC[C@@H](CC(=O)NCc2cc(F)cc(F)c2)O[C@@H]1CO | inactive
7 | COc1ccc(NC(=O)N[C@@H]2C=C[C@H](CC(=O)NC3CCC3)O[C@@H]2CO)cc1 | inactive
8 | CCn1c(SCC(=O)Nc2cc(Cl)c(Cl)cc2Cl)nnc1-c1ccccc1Cl | inactive
9 | COC(=O)C[C@H]1CC[C@H](NC(=O)c2ccccc2)[C@@H](CO)O1 | inactive
10 | C[C@H](CO)N1C[C@H](C)[C@H](CN(C)C(=O)c2cccnc2)Oc2ncc(C3=CCCC3)cc2C1=O | inactive
11 | O=C(C[C@@H]1C=C[C@@H](NC(=O)C2CCC2)[C@H](CO)O1)NCC1CC1 | inactive
12 | O=C(C[C@H]1CC[C@@H](NC(=O)c2ccncc2)[C@@H](CO)O1)NCC1CC1 | inactive
13 | C[C@@H]1CCCCO[C@@H](CN(C)C(=O)c2ccccc2)[C@H](C)CN([C@@H](C)CO)C(=O)c2cc(NS(C)(=O)=O)ccc2O1 | inactive
14 | CO[C@H](CN(C)S(=O)(=O)c1ccc(C)cc1)[C@@H](C)CN(Cc1ccccc1Cl)[C@@H](C)CO | inactive
15 | CCCN(C)C[C@H]1Oc2ncc(C#CC3CCCCC3)cc2C(=O)N([C@H](C)CO)C[C@@H]1C | inactive
16 | COc1ccccc1S(=O)(=O)N[C@@H]1C=C[C@H](CC(=O)N2CCOCC2)O[C@@H]1CO | inactive
17 | CNC[C@H]1Oc2ncc(-c3ccccc3F)cc2C(=O)N([C@H](C)CO)C[C@H]1C | inactive
18 | COc1ccccc1-c1ccc2c(c1)O[C@H](CN(C)C(=O)c1cccnc1)[C@H](C)CN([C@@H](C)CO)S2(=O)=O | inactive
19 | C[C@H]1CN([C@@H](C)CO)C(=O)c2cc(-c3ccc(C#N)cc3)cnc2O[C@@H]1CN(C)Cc1ccncc1 | active
20 | C[C@@H]1CN([C@H](C)CO)C(=O)c2cc(-c3ccc(C#N)cc3)cnc2O[C@@H]1CN(C)CC1CC1 | inactive
21 | CC(C)CC#Cc1cnc2c(c1)C(=O)N([C@@H](C)CO)C[C@H](C)[C@@H](CN(C)C(=O)c1cccc(F)c1)O2 | inactive
22 | CC(=O)Nc1sccc1C(=O)NCc1ccco1 | inactive
23 | CN(C)C(=O)C[C@H]1C=C[C@@H](NC(=O)c2ccc(F)cc2)[C@@H](CO)O1 | inactive
24 | O=C(CN1CCCC1)Nc1sc2c(c1C(=O)Nc1ccccc1)CCCC2 | inactive
25 | CCC(Oc1cccc(NC(=O)c2ccccc2[N+](=O)[O-])c1)C(=O)c1ccccc1 (stereo unspecified) | inactive
26 | C[C@H](CO)N1C[C@H](C)[C@H](CN(C)C)Oc2ncc(-c3ccncc3)cc2C1=O | inactive

Row | SMILES | outcome
27 | CCCC#Cc1ccc2c(c1)O[C@@H](CN(C)S(=O)(=O)c1cccc(OC)c1)[C@H](C)CN([C@@H](C)CO)S2(=O)=O | inactive
28 | O=C(C[C@H]1CC[C@H](NS(=O)(=O)c2ccccc2)[C@H](CO)O1)NCc1ccncn1 | inactive
29 | O=C(C[C@H]1C=C[C@@H](NC(=O)C2CC2)[C@H](CO)O1)NCC1CC1 | inactive
30 | C[C@H](CO)N1C[C@H](C)[C@H](CN(C)C(=O)C2CC2)OCc2ccccc2-c2ccccc2C1=O | inactive
31 | COC(=O)c1ccccc1NC(=O)CN(c1ccc2c(c1)OCCO2)S(C)(=O)=O | inactive
32 | CC(C)C#Cc1cnc2c(c1)C(=O)N([C@@H](C)CO)C[C@@H](C)[C@@H](CN(C)C(=O)c1cccc(F)c1)O2 | inactive
33 | C/C=C/c1cnc2c(c1)C(=O)N([C@@H](C)CO)C[C@@H](C)[C@@H](CN(C)S(=O)(=O)c1ccccc1F)O2 | inactive
34 | Cc1c(NC(=O)/C(C#N)=C/c2ccccc2Cl)c(=O)n(-c2ccccc2)n1C | active
35 | CCC(=O)N[C@H]1C=C[C@@H](CC(=O)NCC2CCCCC2)O[C@H]1CO | inactive
36 | O=C(C[C@H]1CC[C@H](NC(=O)C2CCC2)[C@@H](CO)O1)NCCCN1CCOCC1 | inactive
37 | C[C@@H]1CN([C@H](C)CO)S(=O)(=O)c2ccc(-c3ccccc3)cc2O[C@@H]1CN(C)CC1CC1 | inactive
38 | C[C@H](CO)N1C[C@H](C)[C@H](CN(C)C(=O)Nc2ccccc2)Oc2ccc(NC(=O)CCN3CCOCC3)cc2CC1=O | inactive
39 | COc1cc(S(=O)(=O)NCCN2CCOCC2)ccc1Br | inactive
40 | C/C=C/c1ccc2c(c1)O[C@@H](CN(C)CC1CCOCC1)[C@@H](C)CN([C@H](C)CO)S2(=O)=O | inactive
41 | O=C(c1cccc(S(=O)(=O)N2CCOCC2)c1)N(Cc1ccccc1)c1ccccn1 | inactive
42 | C[C@@H]1CN([C@@H](C)CO)C(=O)Cc2cc(NC(=O)CCN3CCOCC3)ccc2O[C@@H]1CN(C)C(=O)Nc1cccc2ccccc12 | active
43 | C[C@@H]1CN([C@@H](C)CO)C(=O)c2cc(Br)cnc2O[C@@H]1CN(C)C(=O)C1CCCCC1 | inactive
44 | C[C@@H]1CN([C@@H](C)CO)S(=O)(=O)c2ccc(-c3cccc(C#N)c3)cc2O[C@@H]1CN(C)Cc1cccc(F)c1 | inactive
45 | CC(=O)N(C)C[C@H]1Oc2cc(C#Cc3ccccc3F)ccc2S(=O)(=O)N([C@H](C)CO)C[C@@H]1C | inactive
46 | Cc1ccc(S(=O)(=O)CCN2CCC(C(F)(F)F)CC2)cc1 | inactive
47 | Cc1cc2oc(C(=O)Nc3sc4c(c3C(=O)NCc3ccco3)CCC4)c(C)c2cc1C | active
48 | C[C@H](CO)N1C[C@H](C)[C@@H](CN(C)Cc2cccnc2)Oc2ncc(/C=C/c3ccccc3)cc2C1=O | inactive
49 | O=C(C[C@@H]1CC[C@H](NC(=O)C2CCC2)[C@@H](CO)O1)NC1CCCCC1 | inactive
50 | COCC#Cc1cnc2c(c1)C(=O)N([C@H](C)CO)C[C@@H](C)[C@@H](CN(C)Cc1ccccc1F)O2 | inactive
51 | CN(C)c1ccc(NC(=O)CN(C)S(=O)(=O)c2ccc(Br)cc2)cc1 | inactive
52 | Cc1ccc(-c2cnc3c(c2)C(=O)N([C@H](C)CO)C[C@@H](C)[C@@H](CN(C)C(=O)CN(C)C)O3)cc1 | inactive

Row | SMILES | outcome
53 | CN(C)c1ccc2c(c1)[C@H]1C[C@H](CC(=O)NCc3ccc(Cl)cc3)O[C@H](CO)[C@H]1O2 | inactive
54 | O=C(Cc1ccccc1)N[C@H]1C=C[C@H](CC(=O)N2CCCCC2)O[C@@H]1CO | inactive
55 | COc1ccc(CNC(=O)C[C@@H]2C=C[C@@H](NC(=O)c3ccc4c(c3)OCO4)[C@@H](CO)O2)cc1 | inactive
56 | C[C@@H]1CN([C@@H](C)CO)C(=O)c2cc(NS(C)(=O)=O)ccc2O[C@@H](C)CCCCO[C@@H]1CN(C)C(=O)c1ccccc1 | active
57 | C[C@H]1CN([C@@H](C)CO)S(=O)(=O)c2ccc(-c3ccccc3F)cc2O[C@H]1CN(C)C(=O)C1CC1 | inactive
58 | CO[C@@H](CN(C)S(=O)(=O)c1ccc(F)cc1)[C@H](C)CN(C(=O)Nc1ccccc1F)[C@@H](C)CO | inactive
59 | CCC(=O)N(C)C[C@@H]1Oc2ncc(C#Cc3ccccc3)cc2C(=O)N([C@@H](C)CO)C[C@H]1C | inactive
60 | O=C(NCC[C@H]1CC[C@@H](NC(=O)C2CCCCC2)[C@@H](CO)O1)c1ccc(F)cc1 | inactive
61 | C[C@H]1CN([C@@H](C)CO)S(=O)(=O)c2ccc(C3=CCCCC3)cc2O[C@@H]1CN(C)Cc1ccccc1 | inactive
62 | CN(C)C(=O)C[C@H]1CC[C@@H](NC(=O)C2CC2)[C@@H](CO)O1 | inactive
63 | C[C@H](CO)N1C[C@H](C)[C@H](CN(C)Cc2ccccc2)Oc2ncc(-c3ccccc3)cc2C1=O | inactive
64 | C[C@@H]1CN([C@@H](C)CO)C(=O)c2cc(C#CCN(C)C)cnc2O[C@@H]1CN(C)Cc1ccccn1 | inactive
65 | O=C(CSc1nnc(-c2ccccc2)n1-c1ccccc1)c1ccc(F)cc1 | inactive
66 | O=C(CSc1nccc(=O)[nH]1)Nc1cccc(Br)c1 | inactive
67 | C[C@H](CO)N1C[C@H](C)[C@H](CN(C)C(=O)c2ccccc2)OCCCC[C@H](C)Oc2ccc(NS(C)(=O)=O)cc2C1=O | inactive
68 | C[C@@H]1CN([C@H](C)CO)C(=O)c2cc(C#CCC3CCCC3)cnc2O[C@H]1CN(C)C(=O)c1cnccn1 | inactive
69 | C[C@@H]1CN([C@H](C)CO)C(=O)Cc2cc(NC(=O)Nc3ccc(F)cc3)ccc2O[C@@H]1CN(C)Cc1ccc2c(c1)OCO2 | inactive
70 | O=C(CSc1nnnn1-c1ccccc1)Nc1ccccc1C(=O)c1ccccc1 | inactive
71 | O=C(C[C@H]1CC[C@@H](NC(=O)Cc2ccccn2)[C@H](CO)O1)NCCc1ccccc1 | inactive
72 | C[C@@H]1CN([C@H](C)CO)S(=O)(=O)c2ccc(-c3cccc(C#N)c3)cc2O[C@@H]1CN(C)C(=O)Nc1ccccc1F | active
73 | C[C@@H]1CN([C@H](C)CO)C(=O)c2cc(C#CC3CCCC3)cnc2O[C@H]1CN(C)C(=O)C1CC1 | inactive
74 | Cc1ccc(Cc2cncc(O)c2)cc1S(=O)(=O)O | active
75 | CO[C@@H]1CN(C)C(=O)c2cc(NC(=O)c3ccccc3F)ccc2OC[C@@H](C)N(CC2CC2)C[C@H]1C | inactive
76 | C[C@@H]1CN([C@@H](C)CO)S(=O)(=O)c2ccc(C#C[C@@H](C)O)cc2O[C@@H]1CN(C)C(=O)CN(C)C | inactive
